# Sampled rows, rich in hits. Any-hit rate of the full collection: about 4%.
# TRHR enhancer: TRH receptor (human) allosteric enhancement. enhancement, % at 2 µM. P34981. 360,000 tested, 0.66% active. TRHR cells, fluo-8 calcium fluorescence, EC20 TRH enhancement. AID 493056; in the data active means enhancement above about 30%
# Target sequence (P34981 whole entry, looked up): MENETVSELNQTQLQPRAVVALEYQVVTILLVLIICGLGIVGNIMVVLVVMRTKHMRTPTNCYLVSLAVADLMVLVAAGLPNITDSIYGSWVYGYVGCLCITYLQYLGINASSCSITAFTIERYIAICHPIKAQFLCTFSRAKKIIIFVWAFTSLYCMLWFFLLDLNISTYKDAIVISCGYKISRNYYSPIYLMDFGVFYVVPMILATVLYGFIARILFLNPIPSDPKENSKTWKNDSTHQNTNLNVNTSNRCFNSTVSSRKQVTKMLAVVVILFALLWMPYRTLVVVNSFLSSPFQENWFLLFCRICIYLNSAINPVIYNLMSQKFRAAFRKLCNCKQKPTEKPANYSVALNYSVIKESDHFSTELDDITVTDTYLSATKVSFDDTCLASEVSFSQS
#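 TRHR-expressing cells loaded with fluo-8 calcium dye were read kinetically (ex 480/em 530) during compound addition, then stimulated with an EC20 of TRH (10 nM final). Enhancement of the Gq-mediated intracellular calcium response was scored.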
# TRHR agonist: TRH receptor (human) agonism. activation, % at 2 µM. 360,000 tested, 0.18% active. TRHR cells, calcium flux fluo-8, FDSS agonist mode
#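 Fluo-8-loaded TRHR cells; 10 s baseline, compound added, kinetic Ca2+ fluorescence read 1/s, agonist mode.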
# D1 antagonist: blocks dopamine activation of the human D1 receptor | P21728 | HEK293 TREx D1 cells, calcium flux, dopamine EC80; stronger effect = lower value | activity change, negative = inhibition, % at 10 µM | 360,000 tested, 3.2% active | AID 504652; in the data active means activity change below about -30%
#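 Compound effects on dopamine-evoked calcium signalling were measured in tetracycline-induced HEK293 Trex D1 cells. Dopamine at EC80 followed a 180 s compound pre-read, and fluorescence was tracked kinetically for 180 s more.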
# D1 potentiator: enhances dopamine response at the human D1 receptor; P21728; HEK293 TREx D1 cells, calcium flux, dopamine EC20 potentiation; potentiation, % at 10 µM; 360,000 tested, 0.036% active; in the data active means potentiation above about 30%
# Glioma ERSR ind: induces the endoplasmic reticulum stress response in human glioma cells; Potency, µM, actives largely listed as activators; 420,000 tested, 0.02% active; AID 602332; U87-MG GRP78 promoter luciferase reporter, 16 h; active means well fitted activation curve with a large enough effect; further: series mostly up to about 76 µM; nearly all actives have a fitted effect of over 35% in size
#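 Stably transfected U87-MG human glioma cells carrying a GRP78-based luminescent sensor were seeded at 1000 cells/well, pin-dosed with compounds and incubated 16 h. Luciferase reagent was then added, and end-point luminescence was read after 10 min at room temperature.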
# D1 agonist: human D1 receptor agonism; HEK293 T-REx D1 cells, calcium flux, agonist mode; activation, % at 2 µM; 360,000 tested, 1% active; AID 504660
#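 Tetracycline-induced HEK293 TREx D1 cells, force-coupled to calcium signalling, were dye-loaded with a no-wash calcium kit. Compound was pin-added after a 10 s baseline. Fluorescence was read kinetically at 1 cycle/s for 180 s, with calcium rises flagged as agonism.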
# Hits are given with their value; – = inactive; ? = inconclusive; · = no result shown. Unless noted, no stated cut-off is given here; in the data, active means activation above about 30%; inactive means the rest.
SMILES,TRHR enhancer,TRHR agonist,D1 antagonist,D1 potentiator,Glioma ERSR ind,D1 agonist
O=S(=O)(c1ccc(OC(F)(F)F)cc1)N1CCC(O)(c2cccc(C(F)(F)F)c2)CC1,–,–,–,–,–,34
CC(C)OP(=O)(c1ccc(N(C)C)cc1)C(Nc1ccccc1)c1cccnc1 (configuration not stated),–,–,-31.1,–,–,–
CCc1ccc(NC(=S)NC2CC3CCCC(C2)N3Cc2cccs2)cc1 (configuration not stated),–,–,-80.7,–,–,–
Cc1ccc(C)c(CN2C(=O)c3ccccc3Sc3ccc(C(=O)NCc4ccc5c(c4)OCO5)cc32)c1,–,–,–,–,–,–
CC(C)CC(=O)NC(Nc1ccccc1F)C(Cl)(Cl)Cl (configuration not stated),–,–,–,–,–,–
Cc1ccc2nc(/C(C#N)=C\c3ccc([N+](=O)[O-])o3)[nH]c2c1,–,–,–,–,?,–
Cc1nn(C)c2c1c(C(F)(F)F)cc(=O)n2CC(=O)N1CCN(c2ccccc2F)CC1,–,–,–,–,–,–
O=C(Cn1nc(-c2ccccc2)ccc1=O)NCc1ccc2c(c1)OCO2,–,–,–,33,–,–
CNC(=S)N1CCN(c2ccccc2OC)CC1,–,–,-46,–,–,–
CSc1ccc(CNc2nc3ccccc3n3cnnc23)cc1,–,–,–,–,–,–
CC(=O)N1CCc2cc(Br)cc(S(=O)(=O)NCCCN3CCCC(C)C3)c21 (configuration not stated),–,–,–,–,–,–
COC(=O)c1sc(NC(=S)NC(=O)c2ccc(F)cc2)nc1C,–,–,–,–,·,–
COc1ccccc1CNC(=O)CSCc1cnn(-c2ccccc2)c1-n1cccc1,–,–,–,–,–,–
CC1=C(C(=O)OCc2ccccc2)C(c2cccnc2)c2c(n(C)c(=O)n(C)c2=O)N1 (configuration not stated),–,–,–,–,–,–
CCOC(=O)c1sc(NC(=O)Nc2cccc(Cl)c2)cc1C,–,–,-45.6,–,–,–
Cc1cc(N2CCN(C)CC2)nc2ccc(NC(=O)c3cccnc3Cl)cc12,–,–,–,30.1,–,–
O=C(COC(=O)C1CC(O)CN1S(=O)(=O)c1ccc(Cl)cc1)c1ccccc1Cl (configuration not stated),–,–,–,–,–,–
Cn1nc(C(=O)NNC(=O)COc2ccccc2)c2ccccc2c1=O,–,–,-35,–,–,–
O=C(c1coc(=O)c(Br)c1)N1CCOCC1,–,–,–,–,–,–
COc1ccc(OC)c(NC(=O)Nc2cccc(Cn3cccn3)c2)c1,–,–,-36,–,–,–
Cc1cccc(-c2nn(-c3ccccc3)cc2CNCCO)c1,·,·,·,·,–,·
Cc1ccc2nc(SCc3nnc(-c4ccccc4)o3)[nH]c2c1,–,–,–,–,–,–
COc1cc(N2CCCC2)c(OC)cc1/C=c1/sc2nc3ccccc3n2c1=O,–,–,–,–,·,47
CCN1CCc2c(sc(NC(=O)c3ccc(S(=O)(=O)N(C)c4ccccc4)cc3)c2C(=O)NC)C1,–,48,–,–,–,175
CCOc1cc2sc(N3CCC(C(=O)Nc4ccc(C)cc4)CC3)nc2cc1Br,–,–,-57.8,–,–,–
SMILES,TRHR enhancer,TRHR agonist,D1 antagonist,D1 potentiator,Glioma ERSR ind,D1 agonist
O=C(NCc1ccc2c(c1)CCN2C(=O)c1ccc(Cl)cc1)c1ccco1,–,–,–,–,–,–
COc1cc(-c2noc(C)c2-c2ccc(N(C)C)nc2)cc(OC)c1OC,–,–,-59,–,–,89
COc1cccc(N/C(N)=N/c2nc(C(F)(F)F)cc(=O)[nH]2)c1,31,–,–,–,–,–
Cc1ccc(NC(=O)COc2ccccc2)cc1Cl,–,–,–,–,–,–
Cc1ccc(C(=O)NC2=NC(c3ccc(C)cc3)CC(=O)N2)cc1 (configuration not stated),–,–,–,–,–,–
CCOC(=O)c1c(-c2ccccc2)csc1NC(=O)/C(C#N)=C/c1ccc(O)c(OC)c1,–,–,–,–,–,88.8
COc1cccc2c1C(=O)c1c(O)c3c(c(O)c1C2=O)C[C@@](O)(C(=O)CO)C[C@@H]3OC1CC(N)C(O)C(C)O1 (some centres not stated),·,·,·,·,–,·
O=C(NCc1cccnc1)NC1(C(F)(F)F)Oc2ccccc2O1,–,–,-42,–,–,–
Cc1cc(C)c2c(=O)n(CC(=O)Nc3ccc(Cl)cc3)sc2n1,–,–,-39.0,–,–,–

# Screening data as filed in PubChem BioAssay.
